Test in all cases: NCI-60 one-dose screen, 48 h (100 = growth as untreated, 0 = no growth, -100 = all killed)
Common to all, as to details: 10 µM unless noted

The subject of assay [1] is T-47D breast.
Assay [2] relates to BT-549 breast.
Assay [3] concerns MDA-MB-435 melanoma.
Assay [4] relates to SW-620 colon.
In assay [5] the test system is MCF7 breast.
The test system of assay [6] is HCT-116 colon.
Assay [7] deals with HCC-2998 colon.
The subject of assay [8] is KM12 colon.

The panel holds about 83,000 compounds, 20% with a hit somewhere; the sample as a whole holds those more often.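 Method: cells in 96-well plates; compound added at one concentration; 48 h incubation; percent growth measured; values under 10 scored active.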 A number with no mark means an inactive call. Activity calls are given as the source filed them.

For `CCN(CC)c1ccc(/C=N/NC(=O)c2ccc(S(C)(=O)=O)cc2)c(O)c1`, the growth in assay [1] was 30%; in assay [2], 30.7%; in assay [3], 37.2%; in assay [4], 33.1%; in assay [5], 8.79% (active); in assay [6], 18.4%. The growth in assay [7] is 39.6%; in assay [8], 25.9%.

For `CCN(CC)CCNC(=O)n1cc(-c2ccncc2)c(-c2ccc(Cl)c(OC)c2)n1`, the growth in assay [1] is 69.2%; in assay [2], 96.3%; in assay [3], 97.2%; in assay [4], 113%; in assay [5], 85.9%; in assay [6] it was 84%. For the same molecule, the results for the growth in assay [7] and in assay [8] were 99% and 103%, respectively.

With `COc1ccccc1CNCCCN1C(=O)c2ccc3c4c(ccc(c24)C1=O)C(=O)N(CCCOCCCCOCCCN)C3=O`, the growth in assay [1] is -56.8% (active); in assay [2], 27.4%; in assay [3], -84.6% (active); in assay [4], -60.6% (active); in assay [5] it was -69.6% (active); in assay [6], -68.7% (active). Also, the values for the growth in assay [7] and in assay [8] were -53.5% (active) and -59% (active), respectively.

As for `COc1ccc(/C=C(\C#N)c2cc(OC)c(OC)c(OC)c2)cc1`, the growth was 55.7% in assay [1]; 27.3% in assay [2]; 0.449% (active) in assay [3]; 29.7% in assay [4]; 3.63% (active) in assay [5]; 1.54% (active) in assay [6]. Besides, the growth was 21.7% in assay [7] and 6.76% (active) in assay [8].

With `CCOC(=O)c1ccc2c(c1)nc(-c1ccc(Cl)cc1)n2-c1cc(C(C)(C)C)[nH]n1`, the growth in assay [1] is 49.3%; in assay [2], 16.8%; in assay [3] it was -31.2% (active); in assay [4], 42.1%; in assay [5] it was 9.39% (active); in assay [6], 8.57% (active). Moreover, the figures for the growth in assay [7] and in assay [8] were 56.1% and 29.9%, respectively.

For `CCCCCCCCOC(=O)C(C)OC(=O)OCCOCCOC(=O)OC(C)C(=O)OCCCCCCCC` (stereo not drawn), the growth in assay [1] was 99.9%; in assay [2] it was 107%; in assay [3] it was 103%; in assay [4] it was 106%; in assay [5], 104%; in assay [6], 102%. Further, the growth in assay [7] is 100%; in assay [8], 104%.

Take `Nc1c(C(=O)Nc2ccccc2)sc2nc3c(cc12)C(=O)CCC3`: the growth was 47.1% in assay [1]; 65.7% in assay [2]; -5.95% (active) in assay [3]; 27.2% in assay [4]; 19.6% in assay [5]; 23.6% in assay [6]. Further, the growth was 21.9% in assay [7] and 19.9% in assay [8].

Turning to `NC(CCC(=O)NC(CS)C(=O)NCC(=O)O)C(=O)O` (stereo not drawn), the growth in assay [1] is 107%; in assay [2], 119%; in assay [3] it was 106%; in assay [4] it was 103%; in assay [5], 103%; in assay [6], 114%. Also, the growth in assay [7] is 60%; in assay [8], 108%.

In the case of `COc1ccc(C2NC(=O)c3cc4c(cc3N2)OCO4)cc1` (stereo not drawn), the growth in assay [1] was 65.5%; in assay [2], 59.1%; in assay [3], -41.6% (active); in assay [4], 24.1%; in assay [5], 18.2%; in assay [6], 14.1%. Further, the growth was 9.52% (active) in assay [7] and 9.55% (active) in assay [8].

In the case of `CCCCCCCC/C=C/CCCCCCCC1=NC(C)(C)CN1C(C)C`, the growth is -29.2% (active) in assay [1]; 60.9% in assay [2]; -58.3% (active) in assay [3]; -69.8% (active) in assay [4]; -60.5% (active) in assay [5]; -74.8% (active) in assay [6]. In addition, the growth was -91.8% (active) in assay [7] and -77.1% (active) in assay [8].

Consider `COc1cc(OC)c2sc(-c3ccc(-n4cncc4-c4ccc(OC)c(N)c4)cc3)nc2c1`, for which the growth was 77.2% in assay [1]; 75.2% in assay [2]; 68.8% in assay [3]; 89.1% in assay [4]; 67.3% in assay [5]; 66% in assay [6]. Further, the growth is 91.8% in assay [7] and 77.7% in assay [8].

`O=C1Nc2ccc(Br)cc2/C1=N/c1nc(-c2ccccc2)cs1`: the growth in assay [1] is 58.9%; in assay [2], 73.2%; in assay [3] it was 97.8%; in assay [4] it was 88.6%; in assay [5], 67.4%; in assay [6] it was 75.6%. In addition, the growth in assay [7] is 109%; in assay [8], 88.3%.

With `COC(=O)OC1C(O[C@H]2C[C@H]3[C@@H]4CC=C5C[C@@H](O)CC[C@]5(C)[C@H]4CC[C@]3(C)[C@H]2[C@H](C)C(=O)CCC(C)C)OCC(O)C1OC1OCC(O)C(O)C1OC(=O)c1ccc(OC)cc1` (stereo partly drawn), the growth was -5.41% (active) in assay [1]; 6.19% (active) in assay [2]; -15.3% (active) in assay [3]; -55.9% (active) in assay [4]; -8.41% (active) in assay [5]; 5.29% (active) in assay [6]. Also, the growth in assay [7] was 53.7%; in assay [8], 39.2%.

Regarding `C=CCOC(=O)C1=C(C)NC2=C(C(=O)CCC2)C1c1ccc(F)cc1` (stereo not drawn), the growth in assay [1] was 89.4%; in assay [2] it was 99.4%; in assay [3], 101%; in assay [4] it was 94.4%; in assay [5] it was 95.6%; in assay [6] it was 92.3%. Besides, the growth was 104% in assay [7] and 93.8% in assay [8].

As to `COc1ccc2[nH]cc(C3(c4c[nH]c5ccc(OC)cc45)C(=O)Nc4ccc(F)cc43)c2c1`, the growth in assay [1] was 93.7%; in assay [2], 80.1%; in assay [3], 9.03% (active); in assay [4] it was 25.9%; in assay [5], 66.2%; in assay [6], 69%. Moreover, the growth in assay [7] is 72%; in assay [8] it was 51.1%.

As for `O=[N+]([O-])c1ccc(N=Nc2c(NNc3ccc([N+](=O)[O-])cn3)cc(S(=O)(=O)O)c3ccccc23)nc1`, the growth in assay [1] is 90.9%; in assay [2] it was 81.7%; in assay [3], 90%; in assay [4], 83.1%; in assay [5], 85.9%; in assay [6], 69.6%. Moreover, the results for the growth in assay [7] and in assay [8] were 87.1% and 87.6%, respectively.

The values above are taken from PubChem BioAssay (NCI).
